This is a sample that favours compounds with a hit; in the whole collection about 1.5% have one here.
Nrf2 ARE act: activators of Nrf2 (ARE) signaling. actives 0.31% (n = 410,000). AREc32 ARE-luciferase reporter (MCF7-derived line), luminescence, 24 h. AID 624171. Potency, µM (top dose mostly 46.1 µM), without a hit: top-dose activation, usual class: activators; also: potency is read from the fitted curve at half-maximal effect; % of control where 0% means no effect; nearly all actives have a fitted effect of over 65% in size
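ARE activation measured as luciferase luminescence (Steady-Glo, 30 min RT) in AREc32_Fluc cells after 24 hr compound exposure at 37 deg C, 5% CO2; cells seeded overnight at 1000/well in OPTI-MEM, 5% FBS.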
uPA surface inh: blocks generation of uPA at the cell surface. cell surface uPA generation assay, qHTS. Potency, µM (top dose mostly 38.3 µM), inactives show top-dose activity change, negative = inhibition, hits mostly inhibitors. actives 0.31% (n = 330,000). AID 540303; active = well fitted inhibition curve with a large enough effect; inconclusive = small, poorly fitted or top-dose-only effect; inactive = no such curve, though single readings can be large or run the other way; tested in mouse RAW 264.7 cells; also: potency is read from the fitted curve at half-maximal effect; % is scaled to controls: 0 for no effect and ±100 for the full control effect; nearly all actives have a fitted effect of over 55% in size
IL2 activator: activators of IL-2; IL-2 activation reporter assay, cell-based qHTS; stimulated with anti-CD3/CD4/CD28 beads; in transgenic mouse T cells; activation, % (series mostly up to about 46 µM); actives 0.065% (n = 360,000); in the data active = activation above about 50%; inconclusive = mostly about 30% to 49%; also: 0% is about no effect
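Unstimulated transgenic mouse T cells, 750 per well, received compound and, after 60 minutes, anti-CD3/anti-CD4 bead plus anti-CD28 stimulation. EGFP and DsRed were quantified after 18 hours.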
ALOX12 inh: blocks human arachidonate 12S-lipoxygenase; actives 1.1% (n = 580,000); Potency, µM (titrated, usually from 108 µM), for the others: at the highest dose activity change, negative = inhibition, actives largely listed as inhibitors; purified 12hLO, xylenol orange hydroperoxide absorbance; P18054; also: potency is read from the fitted curve at half-maximal effect; % is scaled to controls: 0 for no effect and ±100 for the full control effect
Target sequence (P18054 whole entry, looked up): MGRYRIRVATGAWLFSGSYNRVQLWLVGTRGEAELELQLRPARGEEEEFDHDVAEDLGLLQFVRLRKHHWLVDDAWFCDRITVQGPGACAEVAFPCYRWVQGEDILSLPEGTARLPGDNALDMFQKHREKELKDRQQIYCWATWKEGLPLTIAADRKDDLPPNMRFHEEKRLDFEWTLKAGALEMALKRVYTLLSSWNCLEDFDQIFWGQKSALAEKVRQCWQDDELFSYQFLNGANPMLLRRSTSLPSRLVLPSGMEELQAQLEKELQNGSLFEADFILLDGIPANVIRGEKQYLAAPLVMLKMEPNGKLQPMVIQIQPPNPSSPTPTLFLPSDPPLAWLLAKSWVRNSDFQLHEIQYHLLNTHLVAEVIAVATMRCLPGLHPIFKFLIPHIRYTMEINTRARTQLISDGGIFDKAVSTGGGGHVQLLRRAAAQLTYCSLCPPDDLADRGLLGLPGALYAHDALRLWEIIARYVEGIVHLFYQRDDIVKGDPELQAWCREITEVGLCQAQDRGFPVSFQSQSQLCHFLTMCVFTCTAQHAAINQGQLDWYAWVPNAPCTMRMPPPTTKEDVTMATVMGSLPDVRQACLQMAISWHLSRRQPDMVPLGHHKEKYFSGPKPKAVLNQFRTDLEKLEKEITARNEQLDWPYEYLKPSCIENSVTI
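Purified human 12hLO at 150 nM in 25 mM Hepes, 0.01% Triton X-100, pH 7.0, preincubated 15 min at room temperature with compound. Reaction started with 40 uM arachidonic acid, 30 min at room temperature. Hydroperoxide measured by Fe-xylenol orange, 573/405 nm absorbance ratio.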
Integrin act MD: integrin-mediated muscular dystrophy alleviation activation; Potency, µM (top dose mostly 38.3 µM), inactives show at the top dose activation, most hits filed as activators; actives 0.064% (n = 350,000); alpha7betagal myoblasts, beta-gal FDG fluorescence, 48 h; AID 624291;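 also: potency is read from the fitted curve at half-maximal effect; 100% = response of the positive control SU9516; nearly all actives have a fitted effect of over 60% in size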
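alpha7betagal+/- myoblasts (passage 13, 250/well) treated 48 h at 37C with compounds at 1:260 dilution of DMSO stock. Lysed, then beta-galactosidase activity read as FDG fluorescence (ex 480/em 540) after 30 min, with pre-read for autofluorescence.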
* hit, by the source's call; [ ] = dose if it differs, or a comment. Unless noted, calls follow the shape of the dose curve; as a rule, active = well fitted curve in the direction sought with a large enough effect; inconclusive = small, poorly fitted or top-dose-only effect, or another doubt; inactive = no such curve, though single readings can be large; an effect the other way counts as inactive or inconclusive.

Screening COc1ccc(-c2nc3cc(NC(=S)NC(=O)Cc4ccccc4)ccc3o2)cc1 returned Nrf2 ARE act -0.5%, uPA surface inh 3.6%, IL2 activator -0.6, ALOX12 inh 28.2µM* and Integrin act MD 0.1%.
`Cc1nn(-c2ccc(C(F)(F)F)cc2)c(C)c1[C@@H]1C=C[C@@H](NC(=O)COCC(=O)O)C1` gave ALOX12 inh 13.6%.
`O=C(Nc1cn[nH]c1)C1CCCN(c2cnccn2)C1` (configuration not stated) gave ALOX12 inh 39.2%.
For CCN(CC)C(=O)CSc1nnc(-c2ccccc2OC)n1N the results were ALOX12 inh -3.3%.
O=C(c1ccsc1)N(Cc1ccco1)C1CC1 was read as ALOX12 inh 35.5µM*.
`Cc1ccc(S(=O)(=O)Nc2cc(Cl)c(O)c3ncccc23)cc1` gave Nrf2 ARE act 6.0%, uPA surface inh -8.9%, IL2 activator -0.8, ALOX12 inh 4.47µM* and Integrin act MD -49.4%.
For CN(CC(=O)Nc1ccc(F)c(F)c1F)C(=O)/C=C/c1ccco1 the results were Nrf2 ARE act 12.6µM*, uPA surface inh -3.9%, IL2 activator -0.7, ALOX12 inh -21.4% and Integrin act MD -1.3%.
Screening Cc1cccc(OCc2nnc3sc(-c4ccccc4)nn23)c1 returned ALOX12 inh -26.3%.
O=S(=O)(NC(=NC1CCCCC1)c1ccccc1F)c1ccccc1 was read as Nrf2 ARE act -0.5%, uPA surface inh 0.6%, IL2 activator -0.5, ALOX12 inh -0.8% and Integrin act MD 10µM*.
Screening O=C(NCCCc1nnc2ccccn12)C1CC(=O)N(c2n[nH]c3ccccc23)C1 (configuration not stated) returned ALOX12 inh 41.1%.
For C(=N\N(Cc1ccccc1)c1ccccc1)/c1cccnc1 the results were Nrf2 ARE act -0.1%, uPA surface inh -17.7%, IL2 activator 0.5, ALOX12 inh inconclusive and Integrin act MD -31.5%.
For O=C(CCc1ncc(-c2ccc(F)cc2)o1)NCc1ccc(Cl)cc1 the results were ALOX12 inh -43.6%.
COc1cccc(CNC(=O)[C@H](Cc2ccccc2)NC(=O)N2CCn3c2nc2ccccc23)c1 was read as ALOX12 inh -27.1%.
For Cc1cc(C)cc(-n2c(C)cc(C(=S)N3CCOCC3)c2C)c1 the results were Nrf2 ARE act -0.4%, uPA surface inh 8.0%, IL2 activator -6.1, ALOX12 inh -29.0% and Integrin act MD -18.7%.
Cc1cccc(-n2ncc3c(N(C)C4CCCCC4)ncnc32)c1 was read as Nrf2 ARE act -3.5%, uPA surface inh 1.41µM*, IL2 activator -3.1, ALOX12 inh -27.6% and Integrin act MD 1.3%.
Screening Cc1ncsc1CN1CCCCCCN(C)C(=O)[C@@H]2CCC[C@@H]21 returned ALOX12 inh 79.8%.
`Cc1cccc(-n2c(-c3ccccc3)c[nH]c2=S)c1C` gave Nrf2 ARE act 3.6%, uPA surface inh 0.5%, IL2 activator -3.8, ALOX12 inh inconclusive and Integrin act MD -28.7%.
Cc1cc2ncc(C(=O)NCc3cccc4ccccc34)cn2n1 was read as ALOX12 inh -11.7%[176 µM].
For COc1ccc(C2=NOC(C(=O)Nc3cc(Br)ccc3O)C2)cc1OC (configuration not stated) the results were Nrf2 ARE act 20.1%, uPA surface inh inconclusive, IL2 activator -2.8, ALOX12 inh 10µM* and Integrin act MD -12.8%.
`COc1ccc(C)cc1NC(=O)C(C)N1CCOCC1` (configuration not stated) gave Nrf2 ARE act 0.1%[9.22 µM], uPA surface inh 2.5%, IL2 activator -1.5, ALOX12 inh 11.2µM* and Integrin act MD 22.1%.
For CCOc1ccc2c(c1)C(C)=CC(C)(C)N2S(=O)(=O)c1ccc(F)cc1 the results were Nrf2 ARE act 0.2%, uPA surface inh 8.91µM*, IL2 activator -0.5, ALOX12 inh 6.6% and Integrin act MD -23.6%.
`CCCCCC1CCC(c2ccc(-c3ccccc3)cc2)=CC1=O` (configuration not stated) gave ALOX12 inh -6.3%.
Screening CCCCc1c(-c2ccccc2OC)ncn1Cc1ccccc1C returned ALOX12 inh 28.2µM*.
`COc1ccc(-c2csc3ncnc(N4CCN(c5cccc(Cl)c5)CC4)c23)cc1` gave Nrf2 ARE act -0.9%, uPA surface inh 11.2µM*, IL2 activator -3.5 and Integrin act MD 9.7%.
Screening O=C(NC(=S)Nc1ccc(S(=O)(=O)Nc2nccs2)cc1)c1ccc(F)c(F)c1 returned Nrf2 ARE act 4.5%, uPA surface inh -1.6%, IL2 activator -0.1, ALOX12 inh 10µM* and Integrin act MD 3.3%.
`O=C(CNC(=O)c1cccc(F)c1)N/N=C/c1ccc([N+](=O)[O-])s1` gave Nrf2 ARE act -0.3%, uPA surface inh 10µM*, IL2 activator 0.2, ALOX12 inh -13.2% and Integrin act MD -39.0%.
`Cc1ccc(-c2cc(-c3ccc(F)cc3)nc(N)c2C#N)o1` gave Nrf2 ARE act 6.1%, uPA surface inh -8.6%, IL2 activator 1.4, ALOX12 inh 6.31µM* and Integrin act MD -12.6%.
`C=CCSc1ccccc1NC(=O)c1cc(C)cc(C)c1` gave ALOX12 inh 35.5µM*.
Screening O=C(COC(=O)c1c2c(nc3ccccc13)/C(=C/c1ccco1)CC2)NC1CCCC1 returned Nrf2 ARE act 10.3%, uPA surface inh -4.8%, IL2 activator -3.8, ALOX12 inh 25.1µM* and Integrin act MD -11.1%.
CN(C(=O)c1cccc(CS(C)=O)c1)C1CCC(c2ccccc2)CC1 (configuration not stated) was read as ALOX12 inh -3.5%.
`Cc1ccc(C2NC(=O)c3c(sc(C)c3C)N2)c(O)c1` (configuration not stated) gave Nrf2 ARE act 11.9%, uPA surface inh 1.4%, IL2 activator 0.9, ALOX12 inh 39.8µM* and Integrin act MD -1.1%.
O=C(NC(=S)Nc1ccccc1N1CCOCC1)c1ccc(Br)cc1 was read as Nrf2 ARE act 1.9%, uPA surface inh -4.1%, IL2 activator -4.2, ALOX12 inh 35.5µM* and Integrin act MD -7.1%.
For Cc1ccc2c(=O)cc(CSc3ccccc3)[nH]c2c1C the results were Nrf2 ARE act -0.1% and ALOX12 inh -27.1%.
Screening C/C(=N\NC(=S)NCc1ccccc1)c1ccc(C)o1 returned Nrf2 ARE act 26.8%, uPA surface inh 4.9%, IL2 activator -2.5, ALOX12 inh 15.8µM* and Integrin act MD 14.0%.
Screening Cc1cc(Nc2ccc(C)c(C)c2)c2ccccc2n1 returned Nrf2 ARE act -0.8%[9.22 µM], uPA surface inh -11.0%, IL2 activator -2.9, ALOX12 inh 0.0% and Integrin act MD -35.1%.
`CC(=O)c1coc2c1cc(O)c1ccccc12` gave Nrf2 ARE act inconclusive, uPA surface inh 4.8%, IL2 activator -0.6, ALOX12 inh 13.9% and Integrin act MD 1.9%.
